Source: PubChem BioAssay
Active and inactive are the calls of the source.

What was measured:
[1] = tested on: Plasmodium falciparum Sir2 (PF13_0152, Sir2A); test: Plasmodium falciparum Sir2A binding compounds – biochemical, small-molecule microarray, 635 nm fluorescence, primary screen (AID 1098); conditions: fluorescence 635 nm, higher = more signal;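 further: score merges spot fluorescence intensity with its signal-to-noise ratio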
[2] = probe aDKK1 binding to arrayed compounds – biochemical, biotinylated probe, 635/667 nm fluorescence, primary screen (AID 1099); conditions: small-molecule microarray, higher = more signal;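 further: score merges 667nm spot fluorescence with signal to noise across triplicate slides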
[3] = probe aCHRDL2 binding to arrayed compounds – biochemical, biotinylated probe, 635/667 nm fluorescence, primary screen (AID 1100); conditions: small-molecule microarray, higher = more signal
[4] = change in splice reporter luminescence, either direction, cell-based, HEK293, spliceosome inhibition project, primary screen (AID 1101); conditions: HEK293 splicing luciferase reporter, 24 h, higher = more signal, called active from +8 up or from −8 down;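 further: HEK293 cells carrying a splicing-competent luciferase reporter gene; test concentration not given here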
[5] = molecular target: Fibroblast growth factor 10 (Homo sapiens) (UniProt O15520); test: compounds binding fibroblast growth factor 10 – biochemical, small-molecule microarray, 635 nm fluorescence, primary screen (AID 1102); conditions: FGF10 binding, fluorescence 635 nm, higher = more signal
Fibroblast growth factor 10 (Homo sapiens), sequence (O15520 whole entry, looked up): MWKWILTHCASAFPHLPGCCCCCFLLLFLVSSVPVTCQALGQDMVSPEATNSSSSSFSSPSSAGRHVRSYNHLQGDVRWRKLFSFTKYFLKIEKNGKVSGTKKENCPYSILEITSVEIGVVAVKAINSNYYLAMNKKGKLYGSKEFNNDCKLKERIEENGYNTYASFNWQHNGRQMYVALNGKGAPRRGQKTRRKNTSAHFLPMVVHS

[6] = tested on: glycogen synthase kinase-3 (GSK3A per assay name; protocol says GSK3B); test: compounds binding glycogen synthase kinase-3 – biochemical, small-molecule microarray, 635 nm fluorescence, GSK3A, primary screen (AID 1103); conditions: fluorescence 635 nm, higher = more signal; further: the record names both GSK3A and GSK3B
[7] = molecular target: Epidermal growth factor receptor (Homo sapiens) (UniProt P00533); test: compounds binding epidermal growth factor receptor – biochemical, small-molecule microarray, 635 nm fluorescence, primary screen (AID 1104); conditions: EGFR binding, higher = more signal;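 further: score merges 667 nm emission intensity with spot signal to noise over triplicate slides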
Epidermal growth factor receptor (Homo sapiens), sequence (P00533 whole entry, looked up): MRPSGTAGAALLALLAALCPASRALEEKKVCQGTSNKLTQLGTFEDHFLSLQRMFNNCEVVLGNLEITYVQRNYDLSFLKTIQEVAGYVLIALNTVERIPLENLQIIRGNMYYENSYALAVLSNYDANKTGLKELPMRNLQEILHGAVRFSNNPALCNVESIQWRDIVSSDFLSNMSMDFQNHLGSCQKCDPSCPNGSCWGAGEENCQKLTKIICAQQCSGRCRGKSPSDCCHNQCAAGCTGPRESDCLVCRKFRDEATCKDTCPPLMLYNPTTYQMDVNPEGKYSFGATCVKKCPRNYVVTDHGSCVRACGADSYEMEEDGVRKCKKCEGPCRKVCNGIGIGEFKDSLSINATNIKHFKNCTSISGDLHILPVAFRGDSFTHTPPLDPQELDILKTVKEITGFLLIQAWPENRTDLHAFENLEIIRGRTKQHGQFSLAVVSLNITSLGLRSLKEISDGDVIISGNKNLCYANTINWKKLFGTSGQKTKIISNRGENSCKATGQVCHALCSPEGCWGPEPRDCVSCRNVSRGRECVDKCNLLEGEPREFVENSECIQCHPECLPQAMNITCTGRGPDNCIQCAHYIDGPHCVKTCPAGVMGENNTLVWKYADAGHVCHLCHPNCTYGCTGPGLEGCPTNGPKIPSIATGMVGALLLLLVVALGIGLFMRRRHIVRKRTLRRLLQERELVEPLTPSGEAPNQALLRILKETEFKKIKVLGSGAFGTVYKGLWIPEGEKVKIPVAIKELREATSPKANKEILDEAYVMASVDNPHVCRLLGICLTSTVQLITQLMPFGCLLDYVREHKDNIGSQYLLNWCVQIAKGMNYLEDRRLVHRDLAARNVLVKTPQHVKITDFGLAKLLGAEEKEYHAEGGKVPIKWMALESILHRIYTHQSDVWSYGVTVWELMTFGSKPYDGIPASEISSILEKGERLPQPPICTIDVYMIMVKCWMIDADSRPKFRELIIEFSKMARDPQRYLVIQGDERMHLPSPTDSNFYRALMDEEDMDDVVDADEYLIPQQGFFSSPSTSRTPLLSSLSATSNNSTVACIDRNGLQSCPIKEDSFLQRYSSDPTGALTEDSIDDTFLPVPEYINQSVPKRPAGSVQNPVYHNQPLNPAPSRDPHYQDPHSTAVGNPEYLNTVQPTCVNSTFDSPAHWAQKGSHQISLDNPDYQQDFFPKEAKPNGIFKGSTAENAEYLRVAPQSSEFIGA

[8] = molecular target: Follistatin-related protein 3 (Homo sapiens) (UniProt O95633); test: compounds binding follistatin-related protein 3 – biochemical, small-molecule microarray, 635 nm fluorescence, primary screen (AID 1105); conditions: FSTL3 binding, higher = more signal;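 further: score merges emission near 667 nm and signal to noise per printed spot across three slides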
Follistatin-related protein 3 (Homo sapiens), sequence (O95633 whole entry, looked up): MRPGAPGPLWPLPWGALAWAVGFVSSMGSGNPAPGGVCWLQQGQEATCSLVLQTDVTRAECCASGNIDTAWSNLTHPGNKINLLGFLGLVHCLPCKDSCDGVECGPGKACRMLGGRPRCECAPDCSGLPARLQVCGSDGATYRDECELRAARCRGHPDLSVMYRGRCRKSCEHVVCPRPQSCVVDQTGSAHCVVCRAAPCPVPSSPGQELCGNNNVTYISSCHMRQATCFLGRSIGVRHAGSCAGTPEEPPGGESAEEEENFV

[9] = molecular target: Dickkopf-related protein 1 (Homo sapiens) (UniProt O94907); test: small molecules binding DKK1 protein – biochemical, small-molecule microarray, 635 nm fluorescence scan, primary screen (AID 1106); conditions: higher = more signal;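 further: score merges emission near 667 nm with signal to noise over three replicate slides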
Dickkopf-related protein 1 (Homo sapiens), sequence (O94907 whole entry, looked up): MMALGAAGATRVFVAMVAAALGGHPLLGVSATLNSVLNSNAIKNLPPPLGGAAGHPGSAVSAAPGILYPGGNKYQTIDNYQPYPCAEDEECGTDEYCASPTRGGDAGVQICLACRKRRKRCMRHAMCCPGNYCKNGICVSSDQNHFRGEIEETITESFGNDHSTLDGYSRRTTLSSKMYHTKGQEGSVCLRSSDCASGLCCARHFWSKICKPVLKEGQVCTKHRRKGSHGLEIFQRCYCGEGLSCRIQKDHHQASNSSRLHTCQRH

[10] = tested on: Inhibin beta A chain (activin A); test: small molecules binding activin A – biochemical, small-molecule microarray, 635 nm fluorescence scan, primary screen (AID 1107); conditions: INHBA, higher = more signal;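 further: mouse activin A protein probed at 4.33 µg/mL on printed slides; score merges bound-protein fluorescence near 667 nm with spot signal-to-noise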
[11] = tested on: Human papillomavirus type 1a protein E7 (residues 44-93); test: small molecules binding HPV E7 44-93 – biochemical, small-molecule microarray, residues 44-93, 635 nm fluorescence, primary screen (AID 1108); conditions: fluorescence 635 nm, higher = more signal;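 further: E7 fragment applied at 1 µg/mL in TBST for 1 h at 4 C; score combines spot fluorescence with its signal to noise ratio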
[12] = hepatitis C replication reporter changes, two-sided – Huh7 cells, luciferase reporter, HCV replication inhibitor project, primary screen (AID 1109); conditions: Huh7 HCV replicon luciferase reporter, 48 h; higher = more signal;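 further: huh7 hepatoma cells harbouring a luciferase neomycin HCV replicon reporter; luciferase luminescence as measure of HCV replicon replication; test concentration not given here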
[13] = molecular target: Left-right determination factor 2 (Homo sapiens) (UniProt O00292); test: small molecules binding LEFTY2 protein – biochemical, small-molecule microarray, 635 nm fluorescence scan, primary screen (AID 1110); conditions: higher = more signal
Left-right determination factor 2 (Homo sapiens), sequence (O00292 whole entry, looked up): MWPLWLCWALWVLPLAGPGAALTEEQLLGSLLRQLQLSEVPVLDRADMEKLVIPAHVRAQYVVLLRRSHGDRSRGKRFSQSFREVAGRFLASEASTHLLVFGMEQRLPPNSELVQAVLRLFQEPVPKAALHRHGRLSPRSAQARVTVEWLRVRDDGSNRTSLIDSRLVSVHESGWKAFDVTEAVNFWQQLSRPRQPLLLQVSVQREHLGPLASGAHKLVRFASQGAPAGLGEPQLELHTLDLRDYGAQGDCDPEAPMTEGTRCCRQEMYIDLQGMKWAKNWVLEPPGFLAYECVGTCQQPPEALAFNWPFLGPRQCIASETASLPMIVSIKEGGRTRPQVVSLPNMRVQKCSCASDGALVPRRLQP

[14] = molecular target: Calmodulin-1 (Homo sapiens) (UniProt P0DP23); test: small molecules binding calmodulin-1 with EGTA – biochemical, small-molecule microarray, Cy5-labelled CALM1, profiling panel (AID 1111); conditions: Cy5-CALM1 binding fluorescence, higher = more signal;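 further: labelled calmodulin applied in Tris saline Tween buffer holding calcium plus EGTA and DTT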
[15] = molecular target: Calmodulin-1 (Homo sapiens) (UniProt P0DP23); test: small molecules binding Ca-loaded calmodulin-1 – biochemical, small-molecule microarray, Cy5-labelled CALM1, plus calcium, artefact control for SMM control-protein annotation, profiling panel (AID 1112); conditions: Cy5-CALM1 binding fluorescence, higher = more signal;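 further: score merges spot fluorescence with signal to noise from triplicate slides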
[16] = probe aWnt5a binding to arrayed compounds – biochemical, biotinylated probe, 635/667 nm fluorescence, primary screen (AID 1113); conditions: small-molecule microarray, higher = more signal;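 further: score merges 667 nm fluorescence intensity with signal-to-noise per printed feature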
[17] = probe aShh binding to arrayed compounds – biochemical, biotinylated probe, 635/667 nm fluorescence, primary screen (AID 1114); conditions: small-molecule microarray, higher = more signal;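 further: probe is biotin-labelled aShh protein from a stem cell growth factor screen; measures binding of labelled protein to compounds printed on the slide; score merges feature fluorescence at 667 nm with signal-to-noise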
[18] = probe aNog binding to arrayed compounds – biochemical, biotinylated probe, 635/667 nm fluorescence, primary screen (AID 1115); conditions: small-molecule microarray, higher = more signal;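 further: probe is biotinylated aNog protein used at 0.15 µg/mL for 1 h at 4 C; z-score combines 667 nm fluorescence of each spot with its signal to noise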
[19] = molecular target: Torsin-1A-interacting protein 1 (Homo sapiens) (UniProt Q5JTV8); test: compound microarray binding of lysate hLAP1 – cell lysate, small-molecule microarray, COS7 lysate, 635/667 nm fluorescence, primary screen (AID 1116); conditions: 635 nm fluorescence, higher = more signal
Torsin-1A-interacting protein 1 (Homo sapiens), sequence (Q5JTV8 whole entry, looked up): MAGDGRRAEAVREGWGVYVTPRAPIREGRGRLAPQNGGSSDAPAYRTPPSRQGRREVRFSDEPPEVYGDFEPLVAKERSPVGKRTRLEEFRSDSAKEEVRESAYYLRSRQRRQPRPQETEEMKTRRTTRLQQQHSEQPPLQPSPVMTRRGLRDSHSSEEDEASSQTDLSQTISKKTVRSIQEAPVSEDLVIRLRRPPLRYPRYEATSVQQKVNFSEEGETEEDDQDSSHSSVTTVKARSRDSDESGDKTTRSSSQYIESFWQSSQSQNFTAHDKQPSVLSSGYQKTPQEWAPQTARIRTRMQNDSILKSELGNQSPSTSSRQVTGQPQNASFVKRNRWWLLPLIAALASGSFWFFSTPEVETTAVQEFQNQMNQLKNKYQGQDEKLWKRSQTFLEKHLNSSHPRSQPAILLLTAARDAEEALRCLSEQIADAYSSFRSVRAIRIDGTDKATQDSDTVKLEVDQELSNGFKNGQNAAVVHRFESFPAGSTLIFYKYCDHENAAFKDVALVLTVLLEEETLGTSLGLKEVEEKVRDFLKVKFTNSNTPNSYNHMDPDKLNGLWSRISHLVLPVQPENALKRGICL

[20] = molecular target: Alpha-bungarotoxin (Bungarus multicinctus) (UniProt P60615); test: compounds binding labelled alpha-BTX control protein – biochemical, small-molecule microarray, Alexa647 label, 635/667 nm fluorescence, artefact control for SMM control protein annotation, profiling panel (AID 1117); conditions: alpha-BTX-A647 binding fluorescence, higher = more signal
Alpha-bungarotoxin (Bungarus multicinctus), sequence (P60615 whole entry, looked up): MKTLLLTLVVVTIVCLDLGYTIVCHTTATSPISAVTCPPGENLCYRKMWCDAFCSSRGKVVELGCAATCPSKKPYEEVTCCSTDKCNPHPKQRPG

Work on CN1C(=O)C2C(C1=O)C1C=C(CCCO)C2C(C2CC2)N1Cc1cc2c(cc1Br)OCO2 (stereo not given) yielded a composite z-score [1] of 0.553, a composite z-score [2] of -0.272 and a composite z-score [3] of 0.288. The z-score [4] was -0.0854 (inactive), the composite z-score [5] was 0.357 and the composite z-score [6] was 0.963. It also gave a composite z-score [7] of -0.0564, a composite z-score [8] of -0.0617 and a composite z-score [9] of 0.107. For the same compound, the composite z-score [10] was 1.36, the composite z-score [11] was 0.295 and the z-score [12] was -0.734. For the same compound, the composite z-score [13] was 0.285, the composite z-score [14] was 0.508 and the composite z-score [15] was 0.724. It also gave a composite z-score [16] of -0.0462, a composite z-score [17] of 0.0893 and a composite z-score [18] of 1.21. For the same compound, the composite z-score [19] was 1.33 and the composite z-score [20] was 1.58.
For CC1(C)C(=O)C(c2ccccc2)=C2CN3C(=O)N(CCc4ccccc4)C(=O)C3(Cc3ccc(C(F)(F)F)cc3)C=C21 (stereo not given), the composite z-score [1] was 0.9, the composite z-score [2] was 1.01 and the composite z-score [3] was 1.12. The z-score [4] was 0.701 (inactive), the composite z-score [5] was 0.472 and the composite z-score [6] was 0.288. For the same compound, the composite z-score [7] was -0.0744, the composite z-score [8] was 0.717 and the composite z-score [9] was -1.01. The composite z-score [10] was 0.721, the composite z-score [11] was 1.19 and the z-score [12] was -1.66. For the same compound, the composite z-score [13] was -0.668, the composite z-score [14] was 1.36 and the composite z-score [15] was 0.858. For the same compound, the composite z-score [16] was 0.0226, the composite z-score [17] was 1.05 and the composite z-score [18] was 1.8. For the same compound, the composite z-score [19] was 0.393 and the composite z-score [20] was 0.234.
For CC(C)N1CC=CC23O[C@@H]4/C=C\CCCOC(=O)C4[C@H]2C(=O)N(CCCCCCO)[C@@H]3C1=O (stereo not given in full), the composite z-score [1] was 1.44, the composite z-score [2] was 0.0846 and the composite z-score [3] was 0.777. For the same compound, the z-score [4] was 0.569 (inactive), the composite z-score [5] was -0.614 and the composite z-score [6] was -0.24. The composite z-score [7] was -1.12, the composite z-score [8] was -1.04 and the composite z-score [9] was -1.08. It also gave a composite z-score [10] of 1.03, a composite z-score [11] of 0.509 and a z-score [12] of -0.276. It also gave a composite z-score [13] of -1.46, a composite z-score [14] of -0.954 and a composite z-score [15] of -0.488. The composite z-score [16] was -0.0643, the composite z-score [17] was -0.346 and the composite z-score [18] was 0.345. The composite z-score [19] was 0.881 and the composite z-score [20] was -1.5.
In the case of CCN(CC)c1ccc(N2CC=CC34O[C@@H]5C=CCCOC(=O)C5[C@H]3C(=O)N(CCO)[C@@H]4C2=O)cc1 (stereo not given in full), the composite z-score [1] is reported as -0.0437, the composite z-score [2] is reported as -0.289 and the composite z-score [3] is reported as 0.269. The z-score [4] was -0.688 (inactive), the composite z-score [5] was -0.504 and the composite z-score [6] was -0.908. The composite z-score [7] was -0.869, the composite z-score [8] was -1.45 and the composite z-score [9] was -0.351. For the same compound, the composite z-score [10] was -0.589, the composite z-score [11] was -0.595 and the z-score [12] was -0.362. For the same compound, the composite z-score [13] was -1.37, the composite z-score [14] was -0.547 and the composite z-score [15] was -0.183. It also gave a composite z-score [16] of -0.214, a composite z-score [17] of -0.26 and a composite z-score [18] of 2.13. For the same compound, the composite z-score [19] was -1.01 and the composite z-score [20] was 0.253.
C=C(C(=O)CC[C@@H](OC(=O)c1ccccc1-c1ccccc1C(=O)O)c1ccccc1OCCO)C(C)C gave a composite z-score [1] of 1.07, a composite z-score [2] of -0.232 and a composite z-score [3] of -0.463. For the same compound, the z-score [4] was 1.58 (inactive), the composite z-score [5] was 1.53 and the composite z-score [6] was 0.645. For the same compound, the composite z-score [7] was 0.354, the composite z-score [8] was 1.38 and the composite z-score [9] was 0.73. For the same compound, the composite z-score [10] was 1.26, the composite z-score [11] was 1.38 and the z-score [12] was -2.63. For the same compound, the composite z-score [13] was 0.355, the composite z-score [14] was 0.0583 and the composite z-score [15] was -0.7. For the same compound, the composite z-score [16] was -0.0405, the composite z-score [17] was 0.232 and the composite z-score [18] was -0.409. For the same compound, the composite z-score [19] was 0.202 and the composite z-score [20] was 1.05.
With COc1ccc([Si](C)(C)[C@@H]2[C@@H](CC(=O)N3Cc4ccccc4C[C@H]3CO)O[C@]3(C(=O)N(c4ccccc4)c4ccccc43)[C@H]2C)cc1 the composite z-score [1] was 2.04, the composite z-score [2] was 0.713 and the composite z-score [3] was 0.449. The z-score [4] was -0.0709 (inactive), the composite z-score [5] was 1.09 and the composite z-score [6] was 1.26. The composite z-score [7] was 0.799, the composite z-score [8] was 1.37 and the composite z-score [9] was 1.1. For the same compound, the composite z-score [10] was 0.816, the composite z-score [11] was 1.38 and the z-score [12] was -4.41. It also gave a composite z-score [13] of 0.671, a composite z-score [14] of 1.75 and a composite z-score [15] of 1.36. The composite z-score [16] was 0.418, the composite z-score [17] was 0.293 and the composite z-score [18] was 1.14. For the same compound, the composite z-score [19] was 0.553 and the composite z-score [20] was 1.26.
For C=C[C@H](C)[C@H](OC(=O)Nc1ccc(OC)cc1)c1ccc(OCCO)cc1, the composite z-score [1] was 0.515, the composite z-score [2] was -0.115 and the composite z-score [3] was 0.931. The z-score [4] was -0.921 (inactive), the composite z-score [5] was -1.12 and the composite z-score [6] was -0.78. The composite z-score [7] was -2.13, the composite z-score [8] was -0.844 and the composite z-score [9] was -1.28. The composite z-score [10] was -0.801, the composite z-score [11] was -0.562 and the z-score [12] was 0.0055. The composite z-score [13] was -2.08, the composite z-score [14] was -1.39 and the composite z-score [15] was -0.0296. It also gave a composite z-score [16] of -0.222, a composite z-score [17] of -0.0553 and a composite z-score [18] of -0.142. For the same compound, the composite z-score [19] was -0.18 and the composite z-score [20] was -1.79.
